Source: PubChem BioAssay (several laboratories)
Compounds with a hit are over-represented: about 2.2% of the library has one in this group of screens.
TWEAK Fn14 block: inhibitors of TWEAK-Fn14 interaction signaling; inhibition, % at 10 µM; hit rate 2% among 360,000; TWEAK-stimulated Fn14 reporter cells, luciferase luminescence, 8 h; in the data active = inhibition above about 50%
HSP90 inh: blocks HSP90-mediated luciferase refolding in reticulocyte lysate; inhibition, % at 5.6 µM; AID 1789; hit rate 0.91% among 290,000; Rabbit reticulocyte lysate, luciferase refolding luminescence, 3 h;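 active = inhibition above the screen-wide mean plus 3 SD, computed separately per campaign, cut at about 16% in these data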;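 also: 0% = DMSO wells and 100% = 60 µM geldanamycin wells; inhibitors lower the luminescence because luciferase stays unfolded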
TROY NFkB inh: TROY signaling inhibition | Q293 LMP1-TROYcd NF-kB luciferase reporter, 4 h | inhibition, % at 10 µM | hit rate 0.98% among 360,000;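 active = compounds whose plate-normalised and pattern-corrected inhibition of the luciferase reporter signal at the single screening dose is 50% or more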
LGR2 antag: Drosophila LGR2 receptor signaling inhibition; HEK293 LGR2, CRE-luciferase, bursicon-stimulated, 4 h; inhibition, % at 9.99 µM; hit rate 0.35% among 380,000; AID 720647;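 active = drop in luminescence signal, shown as inhibition above about 50% in the replicate tests, limit read from the data, passing the limit was not always enough; inconclusive = probably only some replicates passing the limit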;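 also: agonist challenge used bursicon conditioned medium at about half maximal strength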
Active calls of the source: *; ? = inconclusive; nt = no result given.

SMILES | TWEAK Fn14 block | HSP90 inh | TROY NFkB inh | LGR2 antag
Cc1ccc(S(=O)(=O)N(C)C[C@@H]2Oc3c(cccc3N(C)C)C(=O)N([C@H](C)CO)C[C@@H]2C)cc1 | nt | nt | nt | -12.7
Oc1ccc(NC(=S)N=Nc2c(O)[nH]c3ccc(Br)cc23)cc1 | -30.5 | 2.4 | 24.4 | 21.6
COCC(=O)Nc1ncc(S(=O)(=O)c2ccc([N+](=O)[O-])cc2)s1 | 12.6 | -1.5 | 7.2 | -1.3
CC(=O)N1CCCCN2[C@H](CO)[C@H](c3ccc(-c4cccc(C)c4)cc3)[C@H]2C1 | nt | nt | nt | 0.8
COc1ccccc1NC(=O)c1c(Nc2ccccc2C)sc(C(=O)Nc2cccc(Cl)c2)c1N | 85.7* | -4.6 | 22.1 | 12.3
CC(=O)N(C[C@H]1N[C@H](CO)[C@@H]1c1ccc(-c2cccc(F)c2)cc1)C1CCCC1 | nt | nt | nt | -6.3
COc1cccc(N2CCN(CC(=O)NC3=Nc4ccccc4N=C(C)C3c3ccccc3)CC2)c1 (stereo unspecified) | -5.2 | 3.6 | -2.8 | -1.1
COc1ccccc1NC(=S)N(CCCN(C)C)Cc1cc2cc3c(cc2[nH]c1=O)OCO3 | 13.3 | -2.9 | -17.6 | nt
CCCn1nc([N+](=O)[O-])c(C(C#N)c2nc3ccccc3o2)c(Cl)c1=O (stereo unspecified) | -43.6 | -0.3 | 57.3* | 17.3
COc1ccc(C(=O)Nc2ccc(-c3ccc(C)o3)cc2)cc1S(=O)(=O)N1CCOCC1 | 81.8* | -5.1 | 51.4* | nt
CCOC(=O)N1CCC(N2C(=O)c3ccccc3C2Nc2ccc3c(c2)OCCO3)CC1 (stereo unspecified) | 84.8* | 9.9 | 65.5* | 1.4
COc1ccc(-c2nn(CCC(=O)O)cc2/C=C/C(=O)O)cc1[N+](=O)[O-] | -3.3 | 6.8 | 64.8* | -4.2
COC(=O)c1ccc(NC(=O)c2cc3sccc3n2C)cc1 | 55.5* | -3.8 | -23.9 | nt
COc1ccc2c3c(n(C)c2c1)[C@H](CO)N(Cc1ccccc1)CC31CN(C)C1 | nt | nt | nt | 4.3
CC(C)CN=C(NS(=O)(=O)c1ccccc1)C(Cl)(Cl)Cl | 98.6* | -5.5 | 51.0* | 94.0*
Cc1nc2nc(C)n(CCN3CCOCC3)c(=O)c2c(-c2cccc([N+](=O)[O-])c2)c1C(=O)CCCCCCCCCCN1CCC(c2ccccc2)(c2ccccc2)CC1 | 95.6* | nt | 48.7 | 33.2
O=C(NCC1CCCO1)c1cc2c([nH]c3ccccc32)c(-c2cccc(Cl)c2)n1 (stereo unspecified) | 56.1* | 1.9 | 27.4 | nt
Cc1sc2ncnc(N/N=C/c3ccc(O)cc3)c2c1C | 51.6* | -1.9 | -0.6 | -7.1
CCc1cc(-c2[nH]ncc2-c2ccc3c(c2)OCO3)c(O)cc1O | 92.4* | 1.4 | 68.3* | 40.1
COCCNC(=O)C[C@H]1C[C@@H]2c3cc(NC(=O)NC4CCCC4)ccc3O[C@@H]2[C@@H](CO)O1 | nt | nt | nt | 19.0
CCOC(=O)NNC(=O)CCn1c2c(c3ccccc31)CCCC2 | 59.3* | -1.3 | 46.6 | 6.0
COc1ccc2oc(C(=O)NCCc3ccccc3)c(C)c2c1 | 81.6* | nt | 70.4* | ?
C/C=C/c1ccc([C@H]2[C@@H](CO)N(S(C)(=O)=O)[C@@H]2CN(CC)C(=O)CC)cc1 | nt | nt | nt | 3.9
CCC(=O)NC1=C(Nc2ccc(N)cc2)C(=O)c2ccccc2C1=O | 51.6* | 0.3 | 33.0 | -4.0
CC1=NC(=O)C(N=Nc2cccc(C(=O)O)c2)N1c1ccccc1 (stereo unspecified) | 49.5 | 16.6* | -65.4 | nt
SMILES | TWEAK Fn14 block | HSP90 inh | TROY NFkB inh | LGR2 antag
CCOC(=O)N1CCN(C(=O)C2CCC(CNS(=O)(=O)c3ccc(Cl)cc3)CC2)CC1 (stereo unspecified) | 51.3* | 10.2 | nt | nt
Cc1ccc(S(=O)(=O)Nc2ccc3c(c2)C(=O)N([C@@H](C)CO)C[C@H](C)[C@@H](CN(C)C)OCCCC[C@H](C)O3)cc1 | nt | nt | nt | -11.1
COC(=O)c1ccc2c(c1)C(C)(C)C(/C=C/c1ccc(O)cc1)=[N+]2C | 94.3* | 2.9 | 7.8 | ?
CCNS(=O)(=O)c1ccc(CCC(=O)Nc2ccc3c(c2)OCO3)cc1 | 3.6 | -1.4 | 6.6 | 5.8
COc1ccc(NC(=O)CN(C)CC(=O)Nc2cccc(F)c2)cc1S(=O)(=O)N1CCCCC1 | -1.6 | nt | -3.0 | -5.2
O=C(c1cc(C(=O)NCCc2ccccc2)c(=O)n(CCc2ccccc2)c1)c1cc(Cl)ccc1O | 66.2* | 0.9 | 14.0 | 12.5
O=[N+]([O-])c1ccc(N2N=C(c3ccccc3)CC2c2ccccc2O)cc1 (stereo unspecified) | 81.4* | 3.8 | 59.9* | -7.7
O=C(Nc1ccccc1)c1cccc(C(=O)Nc2ccccc2)n1 | 1.5 | -0.7 | 2.1 | 24.4
CCS(=O)(=O)Nc1ccc(C2=NN(C(=S)Nc3ccccc3)C(c3ccco3)C2)cc1 (stereo unspecified) | 0.2 | 1.6 | -3.5 | -17.6
O=C(Nc1ccc2c(c1)OCO2)c1cc(C2CCCCN2S(=O)(=O)Cc2ccccc2)on1 (stereo unspecified) | 8.8 | nt | 63.6* | -76.2
COCCNC(=O)C(=O)Nc1cccc(Br)c1 | -7.0 | -1.4 | -40.2 | -8.4
CSCC(CO)NS(=O)(=O)c1ccc(C)cc1 (stereo unspecified) | 23.2 | 3.3 | 56.6* | 3.7
CCN(c1cccc(C)c1)S(=O)(=O)c1ccc2c(c1)CCN2C(C)=O | 93.4* | 1.7 | 34.5 | nt
C(=Cc1c[nH]c2ccccc12)c1ccc2ccccc2n1 | 73.3* | nt | 33.5 | 88.6*
CC(=O)n1cc(N(C(=O)CCl)c2ccc(Cl)cc2)c2ccccc21 | 63.7* | 2.8 | -41.0 | nt
Oc1ccc(Cn2ccnc2)c2cccnc12 | -4.9 | 4.0 | 0.4 | -19.2
C[C@@H](NC(=O)C[C@H]1C=C[C@H](NC(=O)C2CC2)[C@@H](CO)O1)c1ccccc1 | nt | nt | nt | 0.7
CC(C)NC(=O)c1c(O)c2cccc3c2n(c1=O)CCC3 | -2.5 | 2.3 | 5.7 | -0.7
S=C(Nc1cccnc1)Nc1cccc2cnccc12 | 28.1 | 8.6 | 9.8 | 13.5
CN1CCN(C(=O)Nc2cccc3ccccc23)CC1 | 31.6 | 0.6 | 30.2 | 2.0
CCOC(=O)c1ccc(NC(=O)CCS(=O)(=O)Cc2ccccc2)cc1 | -1.3 | 4.6 | -26.6 | 6.3
CC(C)NC(=O)Nc1ccc2c(c1)C(=O)N([C@H](C)CO)C[C@H](C)[C@@H](CN(C)S(=O)(=O)c1cccs1)OCCCC[C@@H](C)O2 | nt | nt | nt | -0.3
C[C@@H]1CN([C@H](C)CO)C(=O)CCCn2nncc2CO[C@@H]1CN(C)C(=O)Nc1cccc(C(F)(F)F)c1 | nt | nt | nt | 0.5
CCN(Cc1ccccc1)c1ccc(/C=N/NC(=O)c2cccc(S(=O)(=O)N3CCOCC3)c2)cc1 | 69.2* | 6.1 | 26.5 | 34.5
O=C(NOCc1ccccc1)c1ccc(Cl)cc1 | 65.9* | nt | 30.5 | 43.7
CCNC(=O)Nc1ccc2c(c1)C(=O)N(C)[C@H]1CC[C@H](CC(=O)Nc3ccc(C)cc3)O[C@@H]1CO2 | nt | nt | nt | -6.3
Cn1c(SCC(=O)NCC2CCCO2)nnc1-c1c[nH]c2ccccc12 (stereo unspecified) | 12.1 | -1.0 | 12.9 | -10.1
O=C(C[C@@H]1C=C[C@H](NC(=O)c2cccnc2)[C@@H](CO)O1)NCc1ccncn1 | nt | nt | nt | 8.9
CC(C)Nc1nnc(SCC(=O)Nc2ccc3c(c2)C(=O)c2ccccc2C3=O)s1 | 58.5* | -2.9 | 24.3 | -8.9
